# Compounds with a hit are over-represented: about 11% of the library has one in this group of screens.
# VDR inhibitor = vitamin D3 receptor (human) inhibition; 400,000 tested, 0.93% active; Potency, µM, without a hit: max response, negative = inhibition, actives largely listed as inhibitors; P11473; VDR-SRC2-3 peptide fluorescence polarization, 2 h; AID 504847; note: % is set by controls: 0 for no effect and ±100 for the full control effect
# Target sequence (P11473 whole entry, looked up): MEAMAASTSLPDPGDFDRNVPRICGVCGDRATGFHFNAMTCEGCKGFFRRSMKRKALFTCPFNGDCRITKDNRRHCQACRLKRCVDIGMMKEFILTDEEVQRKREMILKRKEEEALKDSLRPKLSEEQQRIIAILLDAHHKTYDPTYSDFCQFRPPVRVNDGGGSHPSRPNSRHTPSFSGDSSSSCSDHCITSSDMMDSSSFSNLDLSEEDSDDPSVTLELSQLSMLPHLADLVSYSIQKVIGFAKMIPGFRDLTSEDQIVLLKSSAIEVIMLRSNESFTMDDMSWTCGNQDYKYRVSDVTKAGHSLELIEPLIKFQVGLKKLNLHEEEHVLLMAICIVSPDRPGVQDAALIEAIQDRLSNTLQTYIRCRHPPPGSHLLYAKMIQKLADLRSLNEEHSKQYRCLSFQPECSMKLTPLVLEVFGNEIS
#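 Fluorescence polarization assay of small-molecule disruption of VDR binding to coregulator peptide SRC2-3. Compounds and controls pin-transferred, then read after 2 h incubation at ambient room temperature.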
# JMJD2A Tudor inh = inhibitors of human JMJD2A Tudor domain | AlphaScreen JMJD2A-Tudor / H3K4me3 peptide binding | Potency, µM (top dose mostly 114 µM), for the others: at the highest dose activity change, negative = inhibition, usual class: inhibitors | 390,000 tested, 4.4% active | AID 504339; note: % is set by controls: 0 for no effect and ±100 for the full control effect; nearly all actives have a fitted effect of over 50% in size
# G9a block = inhibitors of human histone lysine methyltransferase G9a; 350,000 tested, 8.8% active; G9a H3K9 monomethylation, AlphaScreen, 2 h; AID 504332; Q96KQ7; Potency, µM (doses to about 102 µM), inactives show at the top dose activity, negative = inhibition, usual class: inhibitors; note: % is set by controls: 0 for no effect and ±100 for the full control effect; nearly all actives have a fitted effect of over 75% in size
#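 Using a bead-based AlphaScreen, monomethylated H3K9 product from 2 h room-temperature reactions (G9a 20 nM, peptide 500 nM, SAM 20 uM) was detected with 0.5 ug/mL rabbit anti-H3K9me1 antibody.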
# PLK1 PBD inh = inhibitors of human PLK1 polo-box domain binding | P53350 | Plk1 PBD binding of FITC phosphopeptide, fluorescence polarization | Potency, µM, for inactives: max response, negative = inhibition, hits mostly inhibitors | 360,000 tested, 2.8% active | AID 720504; note: series mostly up to about 57 µM; % is set by controls: 0 for no effect and ±100 for the full control effect; nearly all actives have a fitted effect of over 65% in size
# BAZ2B block = inhibitors of human BAZ2B bromodomain. 360,000 tested, 4.4% active. AlphaScreen BAZ2B-H3K14Ac peptide displacement. Potency, µM (highest dose often 114 µM), without a hit: top-dose activity change, negative = inhibition, usual class: inhibitors; note: % is set by controls: 0 for no effect and ±100 for the full control effect; nearly all actives have a fitted effect of over 60% in size
#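 AlphaScreen displacement: compounds (up to 110uM) incubated 30 min at room temperature with a preformed 50 nM BAZ2B/50 nM biotinylated H3K14Ac peptide complex in PBS pH 7.4 with Tween-20. Donor and acceptor beads at 10 ug/mL final added, 20 min light-protected before reading.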
# HP1b chromo inh = inhibitors of HP1-beta chromodomain binding to methylated histone tails; P83916; AlphaScreen HP1-beta / biotin-H3K9me3 peptide binding; Potency, µM (top dose mostly 114 µM), inactives show top-dose activity change, negative = inhibition, hits mostly inhibitors; 390,000 tested, 0.56% active; AID 540317; note: nearly all actives have a fitted effect of over 70% in size
# Target sequence (P83916 whole entry, looked up): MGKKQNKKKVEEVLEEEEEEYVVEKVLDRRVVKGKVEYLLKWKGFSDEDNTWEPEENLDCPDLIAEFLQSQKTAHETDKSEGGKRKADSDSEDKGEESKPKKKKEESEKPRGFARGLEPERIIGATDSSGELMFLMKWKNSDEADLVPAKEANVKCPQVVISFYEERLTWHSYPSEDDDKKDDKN
#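 Compound inhibition of the preformed complex between 50 nM HP1-beta and 50 nM biotinylated H3K9me3 peptide was read by AlphaScreen. Buffer was PBS pH 7.4 with 0.01% Tween-20. Incubations ran 30 min at room temperature, with 10 ug/mL donor/acceptor beads.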
# Numbers without * were called inactive; u = inconclusive; x = not tested or not shown; [ ] = remark or other dose. Calls come from the whole dose curve; as a rule, active = well fitted curve in the direction sought with a large enough effect; inconclusive = small, poorly fitted or top-dose-only effect, or another doubt; inactive = no such curve, though single readings can be large; an effect the other way counts as inactive or inconclusive. Potency is the fitted concentration of half-maximal effect.
SMILES,VDR inhibitor,JMJD2A Tudor inh,G9a block,PLK1 PBD inh,BAZ2B block,HP1b chromo inh
Cc1ccc2c(c1)nnn2C1CCN(S(=O)(=O)c2ccc(C(=O)N3C(C)CCCC3C)cc2)CC1 (stereo not drawn),-2%,50µM*,25µM*,-16%,u,5%
O=C(OC1CCCC1)c1ccc(Cl)cc1Cl,-1%,99%,x,-15%,x,73%[57 µM]
O=C(Nc1ccc2snnc2c1)Nc1cccc2ccccc12,-11%,-3%[11.4 µM],50µM*,30µM*,-5%,-20%
CCOC(=O)C1CCN(C(=O)c2[nH]c3ccc(OC)cc3c2C)CC1,0%,-5%,-4%,5%,-3%,9%
CC(O)c1cccc(-c2ccc(CN3C[C@]4(CO)O[C@@H](CO)C[C@@H]4S3(=O)=O)cc2)c1 (stereo partly drawn),u,-23%,x,27µM*,x,31%
COc1ccc(C2CC(=O)Oc3c(C(CCN4CCCCC4)c4ccc(N(C)C)cc4)c(OC)cc(OC)c32)cc1 (stereo not drawn),-10%,16µM*,-105%[59 µM],6%,22µM*,u
Cc1cc2oc(C(=O)Nc3ccc(S(=O)(=O)N(C)Cc4ccccc4)cc3)cc(=O)c2cc1C,3%,-8%,9%[59 µM],x,4%,18%
Cn1c(=O)c(Nc2ccc(O)cc2)c2c3c(cccc31)C(=O)c1ccccc1-2,-15%,7.9µM*,13µM*,u,6.3µM*,18µM*
Cc1ncc(N=Nc2ccccc2Cl)c(-c2ccccc2)n1,2%,50µM*,u,-3%,11µM*,16µM*
Cc1ccc(C(=O)N/C(=C/c2ccco2)C(=O)N2CCCCCC2)cc1,-25%,-31%,71µM*,-9%,-8%,-20%
CCc1ccc(NC(=S)NNC(=O)c2ccccc2OC(F)F)cc1,x,x,13µM*,x,6%,x
C#CCOCCOCCOCCNc1nc(N2CCN(C(=O)CCCCCCCCCCNC(=O)Cn3cc(C[C@@H](C)O)nn3)CC2)nc(N2CCN(C(=O)CCCCCCCCCCNC(=O)[C@H](CCCN=C(N)N)n3cc(C[C@@H](C)CC)nn3)CC2)n1,80%,45µM*,-35%[2.33 µM],23%,u,u
COc1ccc(-n2cc(C(=O)NCc3ccccc3Cl)c3ccccc3c2=O)cc1,3%,-7%,-1%[59 µM],x,5%,45%
O=[S+]([O-])(c1ccc2c(c1)OCCO2)N1CCN([S+](=O)([O-])c2ccc(F)cc2Cl)CC1,x,-11%,x,x,x,x
COc1ccc2c(c1)c(C(=O)CN1CCc3ccccc3C1)c(C)n2C,u,u,45µM*,-11%,-5%,26%
COc1cc(OC)cc(C(=O)Nc2cccc(C(C)=O)c2)c1,0%,2%,-42%[12.7 µM],-2%,-1%,22%
CC(=O)c1ccc(NCC(=O)N2CCN(c3ccccc3)CC2)cc1,1%,0%,14µM*,-11%,-32%,42%
c1ccc(-c2ccnc3nc(N4CCN(c5ccccc5)CC4)nn23)cc1,3%,-27%,54%[59 µM],-13%,-35%,13%
O=C(CCNS(=O)(=O)c1ccc(Br)s1)Nc1ccc(Br)cc1,-14%,-4%,12%[59 µM],x,2%,39%
Cc1ccccc1C(=O)NC(=S)Nc1cccc(NC(=O)C(C)C)c1,-4%,u,8.9µM*,-19%,-11%,20%
COc1ccc(Cc2nc3ccc(C(=O)N(C)Cc4nccs4)cc3o2)cc1OC,-16%,u,x,30µM*,-8%,-3%
CCC(=O)Nc1nc(-c2ccc3c(c2)OCCO3)cs1,9%,-15%,-12%[59 µM],-7%,-6%,53%
Cn1cccc1CC(=O)N/N=C/c1cccc2ccccc12,-7%,-26%,-36%[12.7 µM],-7%,-14%,12%
CCOCC(=O)Nc1nnc(COc2ccc(Cl)cc2)s1,79µM*,u,4µM*,6.7µM*,-2%,u
COc1cc(C2c3c(oc4ccccc4c3=O)C(=O)N2c2nncs2)cc(OC)c1OC (stereo not drawn),-27%,-3%,-6%[59 µM],x,0%,21%
SMILES,VDR inhibitor,JMJD2A Tudor inh,G9a block,PLK1 PBD inh,BAZ2B block,HP1b chromo inh
COCc1cc(=O)[nH]c(SCCS(=O)(=O)c2ccc(Cl)cc2Cl)n1,u,-12%,u,-27%,-13%,69%
C/C(=N\NC(=O)CNC(=O)c1ccccc1Br)c1ccco1,4%,-13%,25%,-3%,3%,42%
COc1ccc(CNC(=O)CCc2c[nH]c3ccccc23)cc1,-3%,-19%,-32%,-6%,-6%,-25%
Cc1cc(C)n2nc(SCc3nnc(-c4ccc(F)cc4)o3)nc2n1,x,x,32µM*,x,-18%,x
CN(C1=NS(=O)(=O)N=C(N(C)c2ccccc2)O1)c1ccccc1,x,x,x,-4%,x,x
C[C@H]1COC[C@@H](C/C=C/c2ccccc2)N1c1ccccc1,x,x,x,1%,x,x
O=[N+]([O-])c1ccc(Nc2nc(NC3CCCCC3)nc(N3CCCC3)n2)cc1,-19%,u,11µM*,-13%,u,-4%
O=C(CSc1nnnn1C1CCCCC1)Nc1ccccc1N1CCOCC1,-2%,-10%,35µM*,-2%,-27%,31%
CNC(=S)N/N=C/c1c2ccccc2c(Cl)c2ccccc12,u,-7%,18µM*,u,-19%,14%
O=C(OCC(=O)N1CCN(c2ccccc2)CC1)c1ccc(Cl)nc1,4%,-2%,u,-8%,-1%,13%
CCc1noc(C)c1C(=O)N(CC(C)C)c1c(N)n(Cc2ccccc2)c(=O)[nH]c1=O,-5%,-11%,-8%,2%,-4%,20%
CC1=NN(c2ccccc2C(=O)O)C(=O)C1N=Nc1ccccc1 (stereo not drawn),-11%,u,45µM*,u,u,u
CCOc1ccc(N=C2NC(=O)S/C2=C\c2ccc(OC)cc2)cc1,2%,28µM*,u,-9%,u,0%
CC(C)OC(=O)C1Cc2ccccc2CN1S(=O)(=O)c1cccs1 (stereo not drawn),3%,-8%,79µM*,2%,u,40%
Cc1cc(C)n(/N=C/c2ccc(O)cc2)c(=O)c1C#N,-30%,-31%[57.1 µM],-1%,30µM*,-9%,13%
CCc1noc(C)c1C(=O)OCC(=O)N(C)c1c(N)n(Cc2ccccc2)c(=O)[nH]c1=O,-3%,-1%,50µM*,-2%,10%,12%
O=C(CSc1nnc(SCc2ccccc2)s1)NNC(=S)Nc1ccccc1,u,-23%,2.2µM*,u,-22%,-38%
Cc1nnnn1/C(=C\c1ccccc1)C(=O)OCC(=O)NC1CCCCC1,u,-15%,50µM*,-21%,11%,9%

# Source: PubChem
